The source made the active and inactive calls. Unless noted, the rule behind the calls is not given here.
Columns and labels:
[1] = HepG2 liver cancer cell viability effects, profiling panel, resazurin fluorescence, 24 h, PK04 Diversity Set (AID 1172); conditions: higher = more signal
[2] = basal S. cerevisiae growth modulation, no modifier, primary screen, OD600, strain BY4716, 24 h, basal condition (AID 1173); conditions: OD600, 24 h, higher = more signal, called active from +8 up or from −8 down
[3] = MM1S myeloma cell viability, profiling panel, resazurin fluorescence, basal, 24 h, PK04 Diversity Set (AID 1174); conditions: higher = more signal, called active from +8 up or from −8 down;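 note: MM1S multiple myeloma cell line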
[4] = target: Dihydroorotate dehydrogenase (quinone), mitochondrial (Plasmodium falciparum (isolate 3D7)) (UniProt Q08210); assay: PfDHODH enzyme inhibitors, primary screen, biochemical, C-terminal His tag, absorbance 600 nm (AID 1175); conditions: DCIP absorbance 600 nm, higher = more signal, called active from +8 up or from −8 down;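 note: recombinant parasite enzyme with a five histidine tag at its C terminus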
[5] = P. aeruginosa biofilm formation inhibitors, primary screen, strain PAO1, LB-PBS medium, absorbance 600 nm (AID 1176); conditions: P. aeruginosa PAO1 growth/biofilm, A600, 12 h; higher = more signal
[6] = S. cerevisiae RM11-1a growth modifiers, primary screen, strain RM11-1a, OD600, basal, 24 h (AID 1177); conditions: OD600, 24 h, higher = more signal, called active from +8 up or from −8 down;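 note: cultures grown under basal conditions with no added stressor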
[7] = E. coli acrAB mutant growth effects, primary screen, E. coli filamentation inducers, strain DRC39, OD650, 24 h (AID 1178); conditions: higher = more signal, called active from +8 up or from −8 down;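 note: growth measured as culture turbidity by optical density at 650 nm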
[8] = E. coli acrAB mutant growth effects, primary screen, E. coli filamentation inducers, strain DRC39, OD650, 48 h (AID 1179);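 note: screen aims at cell division blockers that make cells filament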; conditions: E. coli DRC39 delta-acrAB growth, higher = more signal, called active from +8 up or from −8 down
[9] = RPMI8226 myeloma cell viability, profiling panel, resazurin fluorescence, basal, 24 h, PK04 Diversity Set (AID 1180); conditions: higher = more signal;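 note: RPMI8826 multiple myeloma cell line at 5000 cells per well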
[10] = target: E3 ubiquitin-protein ligase XIAP (Homo sapiens) (UniProt P98170); assay: XIAP binders, primary screen, biophysical, small-molecule microarray, fluorescence 635 nm (AID 1181); conditions: small-molecule microarray binding, higher = more signal;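 note: score merges 667 nm emission and signal to noise over triplicate slides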
[11] = tested on: XIP peptide (Xip251-270) binding; assay: small-molecule binders of XIP peptide, primary screen, biochemical, small-molecule microarray, fluorescence 635/667 nm, 0.1 µg/mL protein (AID 1182); conditions: fluorescent protein binding, 635 nm, higher = more signal, called active from +8 up or from −8 down
XIP peptide (Xip251-270) = assay: small-molecule binders of XIP peptide, primary screen, biochemical, small-molecule microarray, fluorescence 635/667 nm, 0.5 µg/mL protein (AID 1183); conditions: small-molecule microarray binding, fluorescence 635 nm; higher = more signal
[12] = Plasmodium falciparum growth inhibition, primary screen, strain 3D7, DAPI fluorescence, 100 nL (AID 1184);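 note: parasites grown inside human red blood cells in medium with human serum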; conditions: P. falciparum 3D7 growth, 3 d, higher = more signal
[13] = target: Homeobox protein Hox-A13 (Mus musculus) (UniProt Q62424); assay: inhibitors of HoxA13-DNA binding, primary screen, biochemical, fluorescence polarization, labeled oligonucleotide (AID 1185); conditions: 15 min, higher = more signal, called active from +8 up or from −8 down
[14] = inhibitors of hydroxyurea-induced Chk1 phosphorylation, primary screen, imaging, HeLa, phospho-Chk1 antibody, percent positive cells (AID 1186); conditions: hydroxyurea-induced phospho-Chk1 immunofluorescence imaging, higher = more signal
[15] = inhibitors of hydroxyurea-induced Chk1 phosphorylation, primary screen, imaging, HeLa, phospho-Chk1 nuclear intensity (AID 1187); conditions: hydroxyurea-induced phospho-Chk1 immunofluorescence imaging, higher = more signal

Chain of E3 ubiquitin-protein ligase XIAP (Homo sapiens) (P98170 whole entry, looked up): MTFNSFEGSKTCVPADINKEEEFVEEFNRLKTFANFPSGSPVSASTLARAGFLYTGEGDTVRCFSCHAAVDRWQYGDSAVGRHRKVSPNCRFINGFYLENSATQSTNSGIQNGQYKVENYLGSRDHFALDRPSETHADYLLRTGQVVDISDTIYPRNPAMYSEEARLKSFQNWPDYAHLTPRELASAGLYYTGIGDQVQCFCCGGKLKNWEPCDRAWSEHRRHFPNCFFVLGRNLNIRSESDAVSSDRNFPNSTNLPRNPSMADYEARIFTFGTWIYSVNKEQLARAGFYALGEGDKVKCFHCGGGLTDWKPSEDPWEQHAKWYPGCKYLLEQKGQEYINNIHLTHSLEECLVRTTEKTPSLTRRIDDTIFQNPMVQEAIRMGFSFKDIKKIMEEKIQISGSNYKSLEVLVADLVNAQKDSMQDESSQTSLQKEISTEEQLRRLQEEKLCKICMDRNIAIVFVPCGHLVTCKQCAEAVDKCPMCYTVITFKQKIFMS
Chain of Homeobox protein Hox-A13 (Mus musculus) (Q62424 whole entry, looked up): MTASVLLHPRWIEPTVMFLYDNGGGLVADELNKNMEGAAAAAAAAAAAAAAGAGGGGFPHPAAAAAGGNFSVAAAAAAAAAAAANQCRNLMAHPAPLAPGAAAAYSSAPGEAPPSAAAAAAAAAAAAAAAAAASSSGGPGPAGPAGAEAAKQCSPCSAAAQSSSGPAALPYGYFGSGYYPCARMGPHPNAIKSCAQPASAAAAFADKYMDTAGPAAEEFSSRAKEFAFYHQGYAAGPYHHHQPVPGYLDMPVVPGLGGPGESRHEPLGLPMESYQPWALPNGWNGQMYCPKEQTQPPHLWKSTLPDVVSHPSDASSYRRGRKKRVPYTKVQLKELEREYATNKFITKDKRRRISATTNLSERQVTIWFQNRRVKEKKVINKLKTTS
Chain of Dihydroorotate dehydrogenase (quinone), mitochondrial (Plasmodium falciparum (isolate 3D7)) (Q08210 whole entry, looked up): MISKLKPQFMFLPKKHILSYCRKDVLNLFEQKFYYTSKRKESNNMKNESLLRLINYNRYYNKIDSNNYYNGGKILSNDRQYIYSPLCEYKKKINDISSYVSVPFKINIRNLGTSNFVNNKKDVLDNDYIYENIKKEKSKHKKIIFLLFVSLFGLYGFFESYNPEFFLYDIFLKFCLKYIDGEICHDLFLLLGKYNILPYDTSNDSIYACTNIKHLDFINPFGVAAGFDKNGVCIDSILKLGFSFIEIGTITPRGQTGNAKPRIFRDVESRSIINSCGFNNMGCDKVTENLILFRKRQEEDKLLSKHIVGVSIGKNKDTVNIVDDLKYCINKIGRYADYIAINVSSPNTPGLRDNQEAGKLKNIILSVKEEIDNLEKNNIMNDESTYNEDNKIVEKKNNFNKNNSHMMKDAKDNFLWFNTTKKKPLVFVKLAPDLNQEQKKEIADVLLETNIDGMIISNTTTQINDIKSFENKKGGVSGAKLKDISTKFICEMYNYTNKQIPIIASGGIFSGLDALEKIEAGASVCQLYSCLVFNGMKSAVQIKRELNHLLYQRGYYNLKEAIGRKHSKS

Structure (SMILES)	z-score [1]	z-score [2]	z-score [3]	composite z-score [4]	z-score [5]	z-score [6]	z-score [7]	z-score [8]	z-score [9]	composite z-score [10]	composite z-score [11]	composite z-score (XIP peptide (Xip251-270))	z-score [12]	z-score [13]	z-score [14]	z-score [15]
CC(C)C(=C=CC[C@@H](O)c1ccccc1OCCO)C[C@@H](O)c1cc(Cl)cc(Cl)c1O	-0.563	-4.12 (inactive)	-1.35 (inactive)	-2.32 (inactive)	0.354 (inactive)	0.184 (inactive)	-0.501 (inactive)	-0.796 (inactive)	-0.932	-0.232	1.25 (inactive)	0.748	-1.39	-3.09 (inactive)	-0.059 (inactive)	0.189 (inactive)
COCCCN1C(=O)[C@@]2(Cc3ccccc31)c1ccccc1C(=O)N(Cc1ccccc1OC)[C@H]2c1ccc(CO)cc1	-0.525	-0.0955 (inactive)	-0.309 (inactive)	-3.75 (inactive)	0.292 (inactive)	-0.724 (inactive)	0.487 (inactive)	-0.128 (inactive)	-0.0935	-0.0622	-0.184 (inactive)	0.0806	0.861	-2.34 (inactive)	0.177 (inactive)	0.217 (inactive)
CN(C)CCCC[C@@H]1NC(=O)[C@@H]2C[C@H](C(=O)NCCCCCCNC(=O)CS)[C@H](c3cccc(OCCO)c3)N2C1=O	-0.725	-0.103 (inactive)	-0.196 (inactive)	-0.264 (inactive)	0.268 (inactive)	-0.491 (inactive)	0.303 (inactive)	0.94 (inactive)	0.117	-0.0052	0.602 (inactive)	0.667	-0.391	-2.01 (inactive)	0.134 (inactive)	-0.332 (inactive)
CCCC=C(CCC)[C@@H](NC(=O)c1ccco1)c1ccc(C(=O)OC)cc1	3.5	1.39 (inactive)	1.12 (inactive)	-0.0216 (inactive)	-0.387 (inactive)	1.67 (inactive)	-0.422 (inactive)	-0.245 (inactive)	-2.8	0.251	0.192 (inactive)	0.585	-0.465	-1.4 (inactive)	-0.125 (inactive)	-0.17 (inactive)
CN(C)C(=O)[C@]1(Cc2ccccc2CN=[N+]=[N-])N=C(c2ccc(OCCCO)cc2)O[C@@H]1c1ccccc1N=[N+]=[N-]	0.142	-0.0107 (inactive)	-1.54 (inactive)	-0.607 (inactive)	0.0533 (inactive)	1.37 (inactive)	0.377 (inactive)	0.529 (inactive)	-1.63	0.181	0.854 (inactive)	0.624	-1.89	-1.57 (inactive)	-0.72 (inactive)	-0.903 (inactive)
CCCC[C@H]1OB(O)C[C@H]2C1=C(C)C[C@H]1C(=O)C=CC(=O)[C@H]12	-0.559	-17.6 (active)	-1 (inactive)	-2.54 (inactive)	0.318 (inactive)	0.128 (inactive)	-0.449 (inactive)	-0.316 (inactive)	-0.312	-0.188	0.656 (inactive)	0.229	-0.0202	-6.4 (inactive)	0.217 (inactive)	-0.0819 (inactive)
CCC[C@@H]1[C@@H](Sc2ccccc2)[C@@H](C(=O)O)[C@H](c2ccc(C)cc2)N1S(=O)(=O)c1ccc(C)cc1	-0.428	-1.99 (inactive)	-0.0959 (inactive)	-1.04 (inactive)	0.257 (inactive)	-0.122 (inactive)	-0.008 (inactive)	0.329 (inactive)	-0.862	-0.0062	0.163 (inactive)	0.787	0.552	-5.85 (inactive)	0.275 (inactive)	0.971 (inactive)
CCc1cccc(NC(=O)O[C@H]2[C@H](OC(=O)Nc3ccc4c(c3)OCO4)[C@H](OC(=O)Nc3ccc4c(c3)OCO4)[C@@H](OC)O[C@@H]2CO)c1	-0.585	0.613 (inactive)	-1.44 (inactive)	-1.12 (inactive)	0.317 (inactive)	1.97 (inactive)	1.65 (inactive)	0.853 (inactive)	-1.47	-0.184	2.3 (inactive)	0.791	-2.26	-9.9 (active)	-0.392 (inactive)	-0.0612 (inactive)
COc1ccc(C#Cc2ccc3c(c2)[C@]2(C(=O)N3)[C@H](C(=O)Nc3nc4ccccc4s3)[C@H]3C(=O)O[C@H](c4ccccc4)[C@H](c4ccccc4)N3[C@@H]2c2ccc(OCCO)cc2)cc1	0.839	2.43 (inactive)	-0.625 (inactive)	-22.3 (active)	2.93 (inactive)	2.53 (inactive)	0.544 (inactive)	0.196 (inactive)	-0.639	0.0849	-0.509 (inactive)	0.782	-0.668	1.71 (inactive)	0.218 (inactive)	-0.0348 (inactive)
CN1C(=O)[C@]2(CCS(=O)(=O)c3ccccc3)N=C(c3ccc(OCCCO)cc3)O[C@@H]2c2ccccc21	-0.0688	0.902 (inactive)	-0.101 (inactive)	0.349 (inactive)	-0.0279 (inactive)	2.34 (inactive)	0.124 (inactive)	-0.687 (inactive)	-1.02	0.0506	2.2 (inactive)	0.897	-2.32	-5.03 (inactive)	-0.122 (inactive)	0.271 (inactive)
NC(=O)N1C(=O)C2C(C1=O)C1C=C(CCCO)C2C(c2ccc(CN3CCCC3)cc2)N1Cc1cccc(OC(F)(F)F)c1 (centres undefined)	-0.708	-0.491 (inactive)	-0.504 (inactive)	-4.9 (inactive)	-0.66 (inactive)	-0.219 (inactive)	-0.385 (inactive)	-0.579 (inactive)	-0.884	0.101	0.106 (inactive)	-0.133	-2.28	-7.26 (inactive)	0.0295 (inactive)	0.298 (inactive)
CN1C=C(C(=O)OCCS(C)(=O)=O)C(C(=O)OCCS(C)(=O)=O)=CC(CCCO)=CC1c1ccc(CN2CCCC2)cc1 (centres undefined)	-0.533	-2.02 (inactive)	0.0555 (inactive)	-0.379 (inactive)	0.719 (inactive)	0.27 (inactive)	0.364 (inactive)	0.121 (inactive)	0.274	-0.0525	0.629 (inactive)	0.694	-2.24	-4.07 (inactive)	0.266 (inactive)	-0.0538 (inactive)
CC(C)(C)N1CC=CC23O[C@@H]4/C=C\CCCOC(=O)C4[C@H]2C(=O)N(CCCCCCO)[C@@H]3C1=O (some centres undefined)	0.232	-0.584 (inactive)	0.702 (inactive)	-1.58 (inactive)	1.2 (inactive)	-1.13 (inactive)	-0.11 (inactive)	0.602 (inactive)	1.06	-0.0795	0.956 (inactive)	0.346	-0.136	-4.63 (inactive)	0.114 (inactive)	1.32 (inactive)
COCCOC(=O)N1C(=O)[C@@]2(c3cc(C#CC4=CCCCC4)ccc31)[C@H](C(=O)N1CCN(c3ncccn3)CC1)[C@H]1C(=O)O[C@H](c3ccccc3)[C@H](c3ccccc3)N1[C@@H]2c1ccccc1OCCO	1.32	1.23 (inactive)	1.02 (inactive)	0.598 (inactive)	4.43 (inactive)	1.64 (inactive)	-0.368 (inactive)	-0.514 (inactive)	0.318	-0.312	0.506 (inactive)	0.59	-2.32	2.82 (inactive)	-0.274 (inactive)	-0.475 (inactive)
